Measurements reported in PubChem BioAssay (NCI).
Compounds without any hit were thinned out: in the full panel of roughly 83,000, 20% have a hit.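 48-hour exposure, single concentration, 96-well plates; percent growth endpoint where 0 means no net growth. Active: below 10.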 Active and inactive are the calls of the source.

Tested on: M14 melanoma
Experiment: NCI-60 one-dose screen, 48 h (100 = growth as untreated, 0 = no growth, -100 = all killed)
Settings: 10 µM unless noted

SMILES | growth
COc1ccc(C(=O)NC(=O)Nc2ccc3c(c2)NC(=O)/C3=C\c2[nH]c(C)c(CCC(=O)O)c2C)c(F)c1 | 33.2% (inactive)
Cn1c(I)c(C#C[Si](C)(C)C)c(=O)[nH]c1=O | -50.1% (active)
COC(=O)c1oc2c(C(C)=O)c(OCCCN(C)C)ccc2c1C | 123% (inactive)
CC(C)NCC(O)COc1ccc(CC(N)=O)cc1 (centres undefined) | 98.3% (inactive)
O=C(NCCNc1nccc(-c2c(-c3cccc(O)c3)nc3sccn23)n1)Nc1cccc(C(F)(F)F)c1 | -21.7% (active)
CNCCCOc1c(Br)cc(CCNC(=O)/C(Cc2ccc(OC)c(Br)c2)=N/O)cc1Br | -55.9% (active)
COc1cccc(-c2nc3sccn3c2-c2ccnc(NCCNC(=O)c3ccccc3)n2)c1 | 40.1% (inactive)
O=C(N/N=C1\SCC(=O)N1c1ccccc1)c1cc(-c2cc3ccccc3o2)nn1-c1ccccc1 | 110% (inactive)
Cc1ccc2c(c1)Nc1ccc(C)cc1C2(C)C | 98.2% (inactive)
COc1cc(NC(C)CCCN2C(=O)c3ccccc3C2=O)c2nccc(C)c2c1OC (centres undefined) | 135% (inactive)
NCC(=O)NS(=O)(=O)OC[C@H]1O[C@@H](n2cnc3c(N)ncnc32)[C@H](O)[C@@H]1O | -23.1% (active)
CCN(CC)CC(=O)Nc1c(C)cccc1C | 100% (inactive)
Nc1ncnc2c1c(-c1ccc(Oc3ccccc3)cc1)nn2C[C@@H]1SSC[C@H]1O | -13.8% (active)
COc1cc(/C=C\c2cc(/C=C\c3ccc(O)c(OC)c3)n(C(=O)CNc3ccccc3OC)n2)ccc1O | 35.4% (inactive)
O=C1OC(N(Cc2ccc(Cl)cc2)c2ccccc2)c2ccccc21 (centres undefined) | 104% (inactive)
CN(C)CC/C=C1\c2ccccc2Sc2ccc(Cl)cc21 | -57.5% (active)
O=C(Nc1cccc(-n2ccc3c(NC(=O)c4ccccc4)nccc32)c1)Nc1cc(C(F)(F)F)cc(C(F)(F)F)c1 | -43.8% (active)
CCCCC(=O)Nc1nc2ccc(SCCC)cc2s1 | 37.3% (inactive)
CCN(CC)c1ccc(C2CC(c3cc(OC)c(OC)c(OC)c3)=NN2)cc1 (centres undefined) | 5.55% (active)
c1ccc2nc(Cn3cc[n+](Cc4ccc5ccccc5n4)c3)ccc2c1 | 69% (inactive)

SMILES | growth
Clc1ccc(OCc2nc(-c3ccccc3)n[nH]2)c(Cl)c1 | 106% (inactive)
CC(C)CNCC(=O)Nc1ccc(Cc2ccc(NC(=O)CNCC(C)C)cc2)cc1 | 38.6% (inactive)
O=C(O)c1ccc(-n2cc(/C=N/Nc3ccc(F)cc3)c(-c3cccc(C(F)(F)F)c3)n2)cc1 | 51.3% (inactive)
CCCCCCCCCCCCCCCCCCNCc1ccc(Cl)cc1 | -72.2% (active)
COc1ccc(CCNC=O)cc1OC | 100% (inactive)
O=C(COc1ccc(Cl)cc1Cl)N1N=C(c2ccc(Cl)cc2Cl)CC1(O)c1cc(F)c(Cl)cc1Cl (centres undefined) | 94.1% (inactive)
Cc1nccc2c3ccc(OCc4cn(Cc5ccc(Br)cc5)nn4)cc3n(CCCc3ccccc3)c12 | 103% (inactive)
COc1ccc(-c2c(C#N)cnc(N)c2-c2nc3cc(C)c(C)cc3[nH]2)cc1 | 51.2% (inactive)
O=c1c2ccccc2[nH]n1Cc1ccc2c(c1)OCO2 | 104% (inactive)
COc1cc(Nc2ncccc2C(=O)Nc2nc3ccc(F)cc3s2)cc(OC)c1OC | 19.1% (inactive)
Cc1ccc(Cn2cc(COc3ccc4c5ccnc(C)c5n(CCCc5ccccc5)c4c3)nn2)cc1 | 86.2% (inactive)
O=C(Nc1ccc(-n2ccc3c(NC(=O)c4ccccc4)ncnc32)cc1)Nc1ccc(Cl)c(C(F)(F)F)c1 | 3.01% (active)
CCCCOc1c(N)cc(Cl)cc1C(=O)OCCN(CC)CC | 107% (inactive)
CC(Cl)(CCl)CS(=O)(=O)c1ccc(Cl)cc1 (centres undefined) | 104% (inactive)
CCc1c(C)c2cc3c(c(C)c2oc1=O)OCC(=O)N3 | 88.8% (inactive)
Cc1ccc(NC(=O)CN2CCOCC2)cc1Cl | 100% (inactive)
CC1(C)CC(=O)C2=C(C1)OC1=C(C(=O)CC(C)(C)C1)C2c1ccc(OCc2cn(-c3ccc(F)cc3F)nn2)cc1 | 87.3% (inactive)
COc1cccc(-c2nc3sccn3c2-c2ccnc(NCCNC(=O)Nc3cccc(C(F)(F)F)c3)n2)c1 | 39.2% (inactive)
CN(C)c1ccc(/C=N/N=C(N)N)cc1 | 51.2% (inactive)
